Reference: PubChem BioAssay
“And” between values parts separate entries of the source, which are not always exact repeats. Equal entries are not always repeated.

experiment: Primary imaging screen for DUSP6 inhibitors that restore phospho-Erk in transfected HeLa cells, chemical complementation (AID 609); details: HeLa MKP-3 transfected, phospho-Erk imaging KS statistic; measured here: nuclear c-Myc green intensity z-score; at 10 µM; cells stimulated with TPA for 15 min

SMILES	z-score
N#CC1=C(N)N(c2ccccc2)C(c2ccccc2)C1(C#N)C#N (configuration not stated)	-0.703
CC(C)NCC(O)COc1cccc2[nH]ccc12 (configuration not stated)	-0.142
COCc1cc(=O)[nH]c(Nc2nc3ccccc3o2)n1	-1.45
Cn1c(Cl)cnc1C1CC(=O)c2cc(Cl)ccc2O1 (configuration not stated)	-0.603
CCOC(=O)CC(C#N)c1cn(C)c2ccccc12 (configuration not stated)	0.465
CCCC(=O)Nc1ccc(OCC(O)CNC(C)C)c(C(C)=O)c1 (configuration not stated)	-0.994
CC1(C)SC2[C@H](NC(=O)C(NC(=O)N3CCNC3=O)c3ccccc3)C(=O)N2C1C(=O)O (some centres not stated)	-0.196
CCOC(=O)C1=C(CSc2nc(C)cc(C)c2C#N)OC(N)=C(C#N)C1c1cccs1 (configuration not stated)	-1.39
Cc1ccc(N(CC2=NCCN2)c2cccc(O)c2)cc1	1.38 and 2.5
Cc1cc(NS(=O)(=O)c2ccc(N)cc2)no1	-0.449
O=c1cc(NCc2ccccc2)nc2n1CCCS2	-0.473
COc1ccc2c(C)nc(Nc3nc(C)cc(C)n3)nc2c1	0.468
Fc1cc(F)c(F)c(SCCc2ccncc2)c1F	0.923
CN1CCN(C2=Nc3ccccc3Oc3ccc(Cl)cc32)CC1	0.672
Cc1cnc(NC(=O)C2=C(O)c3ccccc3S(=O)(=O)N2C)s1	0.936
COc1cccc2c1C(=O)c1c(O)c3c(c(O)c1C2=O)C[C@@](O)(C(=O)CO)C[C@@H]3O[C@H]1C[C@H](N)[C@H](O)[C@H](C)O1	6.47
O=S(=O)(c1cccc2cnccc12)N1CCCNCC1	0.628
CC(C)Cc1ccc(C(C)C(=O)O)cc1 (configuration not stated)	-0.145
C[C@H](CS)C(=O)N1CCC[C@H]1C(=O)O	-1.55

SMILES	z-score
COC(=O)C1=C(C)NC(C)=C(C(=O)OC)C1c1ccccc1[N+](=O)[O-]	0.789
Nc1ccc(S(=O)(=O)Nc2ncccn2)cc1	-1.89
COc1ccccc1C1C(C#N)=C(N)Oc2cc(C)n(Cc3ccccn3)c(=O)c21 (configuration not stated)	-0.155
CC(=O)O[C@H]1C(=O)[C@]2(C)[C@H]([C@H](OC(=O)c3ccccc3)[C@]3(O)C[C@H](OC(=O)[C@H](O)[C@@H](NC(=O)c4ccccc4)c4ccccc4)C(C)=C1C3(C)C)[C@]1(OC(C)=O)CO[C@@H]1C[C@@H]2O	0.25
CCC(=O)O[C@@H]1CC(=O)O[C@H](C)CC=CC=C[C@@H](O)[C@H](C)C[C@H](CC=O)[C@H](O[C@H]2O[C@H](C)[C@@H](O[C@H]3C[C@@](C)(O)[C@@H](OC(=O)CC)[C@H](C)O3)[C@H](N(C)C)[C@H]2O)[C@H]1OC	-0.404
CCCn1c(=O)[nH]c(=O)c2[nH]cnc21	-1.33
CC[N+](C)(C)Cc1ccccc1Br	-0.375
COC(=O)c1cc(=O)n2c(-c3ccc(OC)cc3)csc2n1	0.15
COc1ccccc1OCC(O)COC(N)=O (configuration not stated)	0.796
COc1cc2nc(N3CCN(C(=O)c4ccco4)CC3)nc(N)c2cc1OC	-0.94
Cc1nnc(SCC2=C(C(=O)O)N3C(=O)[C@@H](NC(=O)Cn4cnnn4)[C@H]3SC2)s1	0.639
Clc1ccc2c(c1)C(N1CCNCC1)=Nc1ccccc1O2	-0.679
CC1(C)S[C@@H]2[C@H](NC(=O)[C@H](C(=O)O)c3ccsc3)C(=O)N2[C@H]1C(=O)O	-0.916
O=C(O)c1cc(=O)c2c(OCC(O)COc3cccc4oc(C(=O)O)cc(=O)c34)cccc2o1	1.02
CC[C@H]1OC(=O)C[C@@H](O)[C@H](C)[C@@H](O[C@@H]2O[C@H](C)C[C@H](N(C)C)[C@H]2O)[C@@H](CC=O)C[C@@H](C)C(=O)C=C[C@]2(C)O[C@H]2[C@@H]1C	-0.225
O=C(O)CCNC(=O)c1ccccc1	-0.161
CC[C@H](C)C(=O)O[C@H]1C[C@@H](C)C=C2C=C[C@H](C)[C@H](CC[C@@H]3C[C@@H](O)CC(=O)O3)[C@H]21	-1.59
Cc1ccc(C2C3CN(C(C)C)CC=C3C(C#N)=C(N)C2(C#N)C#N)cc1 (configuration not stated)	2.35
